Experiment [1] has as its target Tyrosine-protein kinase SYK (Homo sapiens) (UniProt P43405). As to conditions: at 10 µM.
The target in experiment [2] is T1, Mitogen-activated protein kinase kinase kinase 7 (Homo sapiens) (UniProt O43318).
T1 sequence (whole entry): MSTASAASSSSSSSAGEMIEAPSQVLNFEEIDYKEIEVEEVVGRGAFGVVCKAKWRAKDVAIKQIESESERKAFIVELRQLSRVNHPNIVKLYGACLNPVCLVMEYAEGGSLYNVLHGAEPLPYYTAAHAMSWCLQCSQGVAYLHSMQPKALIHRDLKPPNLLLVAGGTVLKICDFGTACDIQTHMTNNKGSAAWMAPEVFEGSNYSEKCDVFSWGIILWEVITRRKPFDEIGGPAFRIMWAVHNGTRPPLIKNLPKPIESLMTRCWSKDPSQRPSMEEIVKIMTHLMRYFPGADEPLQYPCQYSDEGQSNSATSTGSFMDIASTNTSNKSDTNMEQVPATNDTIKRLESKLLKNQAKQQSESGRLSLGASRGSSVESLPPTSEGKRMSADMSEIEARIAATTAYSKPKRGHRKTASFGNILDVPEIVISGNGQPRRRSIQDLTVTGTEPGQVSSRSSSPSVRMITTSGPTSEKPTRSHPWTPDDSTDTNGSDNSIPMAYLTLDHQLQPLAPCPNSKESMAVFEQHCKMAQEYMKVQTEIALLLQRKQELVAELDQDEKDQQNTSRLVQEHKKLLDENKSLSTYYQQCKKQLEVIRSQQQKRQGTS
As to conditions: at 1 µM.

In experiment [3] the target is T1, Mitogen-activated protein kinase kinase kinase 7 (Homo sapiens). As to conditions: at 10 µM.
Experiment [4] concerns the target T2, Serine/threonine-protein kinase TAO1 (Homo sapiens) (UniProt Q7L7X3).
T2 sequence (whole entry): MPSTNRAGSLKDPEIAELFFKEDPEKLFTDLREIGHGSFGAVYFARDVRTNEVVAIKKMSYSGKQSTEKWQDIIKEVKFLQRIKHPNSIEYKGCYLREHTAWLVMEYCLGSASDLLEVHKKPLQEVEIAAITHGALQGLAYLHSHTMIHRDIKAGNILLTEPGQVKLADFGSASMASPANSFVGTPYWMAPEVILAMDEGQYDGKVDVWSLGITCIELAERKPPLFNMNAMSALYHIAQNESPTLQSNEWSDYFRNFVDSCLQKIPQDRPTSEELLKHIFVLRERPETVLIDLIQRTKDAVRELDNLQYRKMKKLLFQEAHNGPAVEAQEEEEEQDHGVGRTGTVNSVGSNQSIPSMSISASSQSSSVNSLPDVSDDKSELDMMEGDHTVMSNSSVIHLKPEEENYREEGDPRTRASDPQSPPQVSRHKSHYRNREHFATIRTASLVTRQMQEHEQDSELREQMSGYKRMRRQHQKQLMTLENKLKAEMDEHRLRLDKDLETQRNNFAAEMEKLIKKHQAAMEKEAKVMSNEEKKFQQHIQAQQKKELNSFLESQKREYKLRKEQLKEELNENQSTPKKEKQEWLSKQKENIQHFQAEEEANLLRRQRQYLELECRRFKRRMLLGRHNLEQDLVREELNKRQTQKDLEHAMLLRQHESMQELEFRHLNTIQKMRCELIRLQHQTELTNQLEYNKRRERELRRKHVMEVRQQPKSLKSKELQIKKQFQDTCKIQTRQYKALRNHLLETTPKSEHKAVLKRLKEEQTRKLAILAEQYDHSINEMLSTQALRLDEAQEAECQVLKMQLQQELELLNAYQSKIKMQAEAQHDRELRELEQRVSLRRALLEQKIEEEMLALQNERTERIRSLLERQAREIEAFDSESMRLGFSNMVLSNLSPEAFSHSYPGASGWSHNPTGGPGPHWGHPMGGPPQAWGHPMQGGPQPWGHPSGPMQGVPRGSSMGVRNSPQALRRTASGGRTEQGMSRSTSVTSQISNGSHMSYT
As to conditions: at 1 µM.

The target in experiment [5] is T2, Serine/threonine-protein kinase TAO1 (Homo sapiens). As to conditions: at 10 µM.
The target of experiment [6] is T3, Serine/threonine-protein kinase TAO2 (Homo sapiens) (UniProt Q9UL54).
T3 sequence (whole entry): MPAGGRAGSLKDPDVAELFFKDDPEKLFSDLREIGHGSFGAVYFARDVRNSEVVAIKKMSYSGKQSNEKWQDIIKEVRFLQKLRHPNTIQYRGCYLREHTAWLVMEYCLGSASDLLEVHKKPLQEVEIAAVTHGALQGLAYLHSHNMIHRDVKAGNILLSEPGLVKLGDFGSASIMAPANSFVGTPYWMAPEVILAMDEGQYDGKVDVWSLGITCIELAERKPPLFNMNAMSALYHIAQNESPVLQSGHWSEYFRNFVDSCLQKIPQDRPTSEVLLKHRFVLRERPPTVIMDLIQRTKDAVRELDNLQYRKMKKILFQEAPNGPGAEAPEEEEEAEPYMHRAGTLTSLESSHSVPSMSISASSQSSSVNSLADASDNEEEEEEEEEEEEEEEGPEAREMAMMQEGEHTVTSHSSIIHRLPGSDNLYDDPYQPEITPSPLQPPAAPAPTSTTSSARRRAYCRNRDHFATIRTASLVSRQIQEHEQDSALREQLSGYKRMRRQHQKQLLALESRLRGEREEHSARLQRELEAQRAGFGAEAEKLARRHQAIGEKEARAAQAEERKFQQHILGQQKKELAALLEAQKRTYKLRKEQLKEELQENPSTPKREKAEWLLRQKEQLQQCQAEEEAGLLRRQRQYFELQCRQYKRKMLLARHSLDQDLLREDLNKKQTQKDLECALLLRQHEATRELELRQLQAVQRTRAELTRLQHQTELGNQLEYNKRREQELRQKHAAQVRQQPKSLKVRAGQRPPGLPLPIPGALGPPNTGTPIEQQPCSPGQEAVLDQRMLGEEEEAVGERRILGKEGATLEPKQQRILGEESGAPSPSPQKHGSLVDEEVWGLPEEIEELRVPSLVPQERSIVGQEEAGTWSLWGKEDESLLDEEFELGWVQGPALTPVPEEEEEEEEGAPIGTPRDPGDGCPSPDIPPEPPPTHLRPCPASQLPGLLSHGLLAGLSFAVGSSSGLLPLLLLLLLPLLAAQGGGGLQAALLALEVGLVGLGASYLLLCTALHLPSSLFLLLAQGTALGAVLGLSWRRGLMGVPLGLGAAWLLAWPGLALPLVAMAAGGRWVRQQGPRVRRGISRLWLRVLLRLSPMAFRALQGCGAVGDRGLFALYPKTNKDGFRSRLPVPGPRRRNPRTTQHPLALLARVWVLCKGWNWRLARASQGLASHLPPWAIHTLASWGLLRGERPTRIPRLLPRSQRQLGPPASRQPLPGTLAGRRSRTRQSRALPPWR
As to conditions: at 1 µM.

In experiment [7] the target is T3, Serine/threonine-protein kinase TAO2 (Homo sapiens). As to conditions: at 10 µM.
Experiment [8] concerns the target T4, Serine/threonine-protein kinase TAO3 (Homo sapiens) (UniProt Q9H2K8).
T4 sequence (whole entry): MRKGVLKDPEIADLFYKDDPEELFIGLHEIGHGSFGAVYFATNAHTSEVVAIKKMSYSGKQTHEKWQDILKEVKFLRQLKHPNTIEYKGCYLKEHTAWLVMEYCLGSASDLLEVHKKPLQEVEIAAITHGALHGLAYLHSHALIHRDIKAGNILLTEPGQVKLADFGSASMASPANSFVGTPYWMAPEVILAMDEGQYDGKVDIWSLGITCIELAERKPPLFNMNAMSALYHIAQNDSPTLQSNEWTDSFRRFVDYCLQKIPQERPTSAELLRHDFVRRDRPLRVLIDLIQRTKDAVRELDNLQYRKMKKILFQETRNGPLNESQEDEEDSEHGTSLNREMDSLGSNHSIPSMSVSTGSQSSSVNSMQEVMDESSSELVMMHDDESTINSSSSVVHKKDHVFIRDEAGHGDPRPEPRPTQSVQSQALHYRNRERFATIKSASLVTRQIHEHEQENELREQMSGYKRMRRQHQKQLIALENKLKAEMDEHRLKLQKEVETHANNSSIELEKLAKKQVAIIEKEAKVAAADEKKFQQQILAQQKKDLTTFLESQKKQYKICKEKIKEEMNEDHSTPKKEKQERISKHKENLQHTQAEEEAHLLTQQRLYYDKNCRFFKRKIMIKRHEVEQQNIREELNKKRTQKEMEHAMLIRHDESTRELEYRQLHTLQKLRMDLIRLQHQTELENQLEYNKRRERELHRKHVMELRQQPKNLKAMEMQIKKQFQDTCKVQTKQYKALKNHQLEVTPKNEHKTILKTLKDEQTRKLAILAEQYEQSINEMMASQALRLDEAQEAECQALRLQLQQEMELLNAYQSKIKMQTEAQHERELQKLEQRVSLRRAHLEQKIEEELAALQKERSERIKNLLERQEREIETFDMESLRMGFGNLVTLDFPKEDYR
As to conditions: at 1 µM.

Experiment [9] addresses T4, Serine/threonine-protein kinase TAO3 (Homo sapiens). As to conditions: at 10 µM.
Experiment [10] has as its target T5, Serine/threonine-protein kinase TBK1 (Homo sapiens) (UniProt Q9UHD2).
T5 sequence (whole entry): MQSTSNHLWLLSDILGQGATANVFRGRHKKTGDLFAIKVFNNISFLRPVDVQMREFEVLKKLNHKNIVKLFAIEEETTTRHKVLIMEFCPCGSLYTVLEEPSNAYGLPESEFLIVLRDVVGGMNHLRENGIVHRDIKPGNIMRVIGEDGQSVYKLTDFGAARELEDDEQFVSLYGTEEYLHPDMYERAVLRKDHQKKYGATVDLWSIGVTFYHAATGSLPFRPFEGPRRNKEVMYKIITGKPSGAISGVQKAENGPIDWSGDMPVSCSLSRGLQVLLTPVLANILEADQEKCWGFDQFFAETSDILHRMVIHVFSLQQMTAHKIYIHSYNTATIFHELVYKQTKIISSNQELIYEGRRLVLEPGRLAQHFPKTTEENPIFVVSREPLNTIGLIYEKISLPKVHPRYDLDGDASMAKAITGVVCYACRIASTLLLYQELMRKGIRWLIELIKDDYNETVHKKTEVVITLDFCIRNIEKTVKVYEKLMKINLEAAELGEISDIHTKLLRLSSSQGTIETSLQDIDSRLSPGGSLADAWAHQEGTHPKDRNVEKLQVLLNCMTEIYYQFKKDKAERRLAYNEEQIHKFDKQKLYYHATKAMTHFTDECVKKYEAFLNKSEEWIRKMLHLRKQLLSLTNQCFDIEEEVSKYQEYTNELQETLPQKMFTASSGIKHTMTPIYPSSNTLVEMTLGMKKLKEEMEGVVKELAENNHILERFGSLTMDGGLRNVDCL
As to conditions: at 1 µM.

Consider `COc1cc2ncnc(Nc3ccc(O)c(Br)c3)c2cc1OC`, for which the residual activity in experiment [1] was 68%; in experiment [2] it was 81%; in experiment [3], 62%; in experiment [4], 86%; in experiment [5], 48%; in [6] it was 98%. Also, the residual activity in experiment [7] was 75%; in experiment [8], 82%; in experiment [9], 61%; in [10], 41%.
